# Results reported in PubChem BioAssay AID1835 (Johns Hopkins Ion Channel Center, 2009).
# Hit rate of the full screen: of about 2,400 compounds, about 750 (31%) were called active.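 The calls were made as follows: active = median signal gain over dofetilide-blocked control wells reaching their mean plus 3 SD, so readout 1 at least 0; inactive = the rest.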 Some of the results follow.
# Target: Voltage-gated inwardly rectifying potassium channel KCNH2 (Homo sapiens) (UniProt Q12809)
# Test: modulators restoring hERG flux under dofetilide – cell-based, thallium flux, duplicate retest, dofetilide IC70, confirmation (AID 1835)
# Settings: hERG cell line, FluxOR thallium flux, dofetilide-blocked; at 10 µM; stronger effect = higher value
# Voltage-gated inwardly rectifying potassium channel KCNH2 (Homo sapiens), sequence (Q12809 whole entry, looked up): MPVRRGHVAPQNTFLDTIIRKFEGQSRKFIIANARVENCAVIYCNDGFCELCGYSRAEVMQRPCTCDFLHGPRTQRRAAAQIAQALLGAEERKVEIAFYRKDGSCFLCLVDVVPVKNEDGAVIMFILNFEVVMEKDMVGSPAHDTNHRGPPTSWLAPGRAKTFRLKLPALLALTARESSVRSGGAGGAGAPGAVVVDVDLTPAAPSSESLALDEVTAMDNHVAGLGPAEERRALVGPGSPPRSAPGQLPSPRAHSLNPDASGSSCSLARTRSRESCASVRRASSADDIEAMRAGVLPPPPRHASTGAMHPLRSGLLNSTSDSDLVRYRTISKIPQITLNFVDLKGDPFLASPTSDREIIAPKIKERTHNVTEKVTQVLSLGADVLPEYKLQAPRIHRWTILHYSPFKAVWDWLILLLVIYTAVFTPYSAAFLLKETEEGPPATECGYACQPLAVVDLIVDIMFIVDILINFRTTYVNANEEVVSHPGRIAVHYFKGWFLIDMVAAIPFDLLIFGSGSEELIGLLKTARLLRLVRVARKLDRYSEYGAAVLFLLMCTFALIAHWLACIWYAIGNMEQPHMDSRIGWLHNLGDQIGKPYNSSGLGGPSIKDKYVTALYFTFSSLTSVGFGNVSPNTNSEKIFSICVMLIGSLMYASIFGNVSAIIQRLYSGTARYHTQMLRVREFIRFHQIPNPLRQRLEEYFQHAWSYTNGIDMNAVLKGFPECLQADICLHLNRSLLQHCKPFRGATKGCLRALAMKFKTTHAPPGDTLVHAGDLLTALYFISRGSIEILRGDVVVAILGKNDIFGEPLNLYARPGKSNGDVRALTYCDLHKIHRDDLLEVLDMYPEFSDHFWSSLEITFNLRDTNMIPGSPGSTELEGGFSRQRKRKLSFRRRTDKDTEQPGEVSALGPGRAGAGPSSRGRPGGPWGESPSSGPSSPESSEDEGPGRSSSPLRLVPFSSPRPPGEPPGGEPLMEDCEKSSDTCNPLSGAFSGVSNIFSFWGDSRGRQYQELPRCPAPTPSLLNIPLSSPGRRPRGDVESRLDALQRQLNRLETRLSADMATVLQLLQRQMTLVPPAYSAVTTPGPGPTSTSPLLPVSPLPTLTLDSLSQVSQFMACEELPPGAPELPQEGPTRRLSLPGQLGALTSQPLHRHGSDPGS
row,SMILES,"activity increase over dofetilide control, less the hit threshold"
1,O=c1c2ccccc2[nH]c(=S)n1CCC1=CCCCC1,11% (active)
2,COc1ccc(-c2csc(NC(=S)NC(=O)c3ccco3)n2)cc1,11% (active)
3,C=CCn1c(=S)[nH]c2sc3c(c2c1=O)CCC3,27% (active)
4,CCSc1nc2c(c(=O)[nH]1)C(c1ccc(C)cc1)C1=C(CCCC1=O)N2 (stereo not drawn),-7% (inactive)
5,Cn1ccnc1C(O)c1cccc(OCc2ccccc2)c1 (stereo not drawn),-10% (inactive)
6,COc1ccc(NC(=O)C2CCN(S(=O)(=O)c3cn(C)nc3C)CC2)cc1,-12% (inactive)
7,Cc1ccc(NC(=O)c2noc3c2CCC3)cc1C,-11% (inactive)
8,Cc1ccsc1/C=N/NC(=O)CNC(=O)c1ccccc1,-2% (inactive)
9,CN(C(=S)NC(=O)c1ccccc1)C1CCCCC1,16% (active)
10,CC(C)(C)NC(=O)CN(C(=O)CS(=O)CC(=O)Nc1ccc(F)cc1)c1cccc(F)c1 (stereo not drawn),-13% (inactive)
11,C/C(=N\Nc1cc(N2CCOCC2)ncn1)c1cccc([N+](=O)[O-])c1,-24% (inactive)
12,CCCCNC(=O)CC(NS(=O)(=O)c1ccc(C)cc1)c1ccco1 (stereo not drawn),-13% (inactive)
13,Cc1snnc1C(=O)NC(=S)Nc1ccccc1,30% (active)
14,Cc1ccc(N2CCN(C(=O)N3CCCC3)CC2)cc1C,5% (active)
15,O=C(NCC1CCCCC1)c1cccnc1Cl,-14% (inactive)
16,COc1cc(CCC(=O)NNC(=O)c2ccc(C)cc2)cc(OC)c1OC,-3% (inactive)
17,CC(/C=C1\SC(=S)N(NS(=O)(=O)c2ccccc2)C1=O)=C\c1ccccc1,15% (active)
18,CCOc1ccc(NC(=O)c2ccc(NC(=O)CSc3nc4ccccc4c(=O)[nH]3)cc2)cc1,-17% (inactive)
19,COCCN1C(=O)c2oc3cc(C)c(C)cc3c(=O)c2C1c1ccc(O)cc1 (stereo not drawn),-7% (inactive)
20,CC(C)CC1C(C#N)=C(N)Oc2n[nH]c(-c3cccs3)c21 (stereo not drawn),-16% (inactive)
21,Cc1cc(SCC(=O)c2cccc([N+](=O)[O-])c2)nc(=O)[nH]1,-9% (inactive)
22,Oc1c(N=NC(=S)Nc2ccccc2F)c2ccccc2n1Cc1ccccc1,36% (active)
23,O=C(CC1CCCC1)Nc1ccc2c(c1)CCC2,-5% (inactive)
24,CCOC(=O)Cc1csc(NC(=S)NC(=O)c2ccccc2C)n1,3% (active)
25,CCOC(=O)C(=CNc1cc(C)nn1C(C)(C)C)C(=O)OCC,2% (active)

row,SMILES,"activity increase over dofetilide control, less the hit threshold"
1,CCc1ccc(NC(=O)C(=O)NNC(=O)c2cccs2)cc1,61% (active)
2,CCCN1C(=O)/C(=C/c2ccc(C)s2)NC1=S,71% (active)
3,CC12CN3CC(C)(CN(C1)C3c1ccc3c(c1)OCO3)C2=O (stereo not drawn),-8% (inactive)
4,O=C(NC(=S)N1CCN(C/C=C/c2ccccc2)CC1)c1ccc(Cl)nc1,-7% (inactive)
5,CCCn1c(SCC(=O)Nc2nc(-c3ccc(OC)cc3)cs2)nc2c1c(=O)n(C)c(=O)n2C,-8% (inactive)
6,c1ccc(Oc2cccc(OCCn3cncn3)c2)cc1,-4% (inactive)
7,O=c1c2ccccc2nc(-c2cccc(Cl)c2)n1O,39% (active)
8,CCCCN(C(=O)CNC(=O)c1cccs1)C(C(=O)NC1CCCC1)c1ccncc1 (stereo not drawn),-6% (inactive)
9,O=C(Nn1c(O)c(C=C2N=c3ccccc3=N2)sc1=S)c1cccc(Cl)c1,33% (active)
10,O=C(NCC1CCS(=O)(=O)C1)Oc1ccccc1 (stereo not drawn),-15% (inactive)
11,COc1cccc([C@@H]2Oc3ccc(OC)cc3C(=O)[C@H]2OC(=O)NCc2ccc3c(c2)OCO3)c1,5% (active)
12,CCCN1C(=O)/C(=C/c2ccc3c(c2)OCO3)NC1=S,-13% (inactive)
13,Cc1cc(C)cc(-n2nnc(C(=O)NCc3ccc4c(c3)OCO4)c2N)c1,-19% (inactive)
14,C=CCOc1ccccc1/C=c1\sc2nc(=O)c(C)nn2c1=O,-7% (inactive)
15,Cc1nc(-c2cc(C#N)c(Sc3ccc(Cl)cc3Cl)nc2C)cs1,-4% (inactive)
16,CCc1ccc(NC(=S)Nc2cccc(OC)c2)cc1,-26% (inactive)
17,COC(=O)C1=C(C)N(CC2CCCO2)C(=O)/C1=C\c1ccc(O)cc1 (stereo not drawn),8% (active)
18,Cc1cccc(NC(=O)CN2C(=O)S/C(=C\c3ccc(-c4cccc(C(=O)O)c4C)o3)C2=O)c1,71% (active)
19,Cc1cc(=S)nc(-c2ccccn2)[nH]1,-7% (inactive)
20,O=C(COc1ccc([N+](=O)[O-])cc1)Nc1cccnc1,-25% (inactive)
21,Cc1ccc(NC(=O)CCC(=O)OCC(F)(F)C(F)F)cc1,-23% (inactive)
22,CC(C)(C)n1nnnc1C(c1cccs1)N1CCN(Cc2ccccc2)CC1 (stereo not drawn),-6% (inactive)
23,O=C(CN1CCN(c2ccccc2O)CC1)NC(=O)NCc1ccco1,-17% (inactive)
24,C=CCn1c(O)c(N=NC(=S)Nc2ccc(OC)c(Cl)c2)c2ccccc21,7% (active)
25,O=C1CC(c2ccco2)CC2=C1C1c3ccccc3C(=O)N1c1ccccc1N2 (stereo not drawn),-3% (inactive)

row,SMILES,"activity increase over dofetilide control, less the hit threshold"
1,COC(=O)c1ccc(NC(=S)NC(=O)c2cc(-c3ccccc3)nc3ccccc23)cc1,11% (active)
2,CCCCCN(C(=O)CCC(=O)OCC(=O)N(C)C1CCCCC1)c1c(N)n(CCCC)c(=O)[nH]c1=O,-12% (inactive)
3,Cc1ccc(CNC(=O)C2=CCN(S(=O)(=O)c3ccc(C)cc3)CC2)cc1,-24% (inactive)
4,CC(C)CNC(=S)NC(=O)c1ccc(Cl)cc1,19% (active)
5,Cc1ccc(OCC(=O)NC(=S)Nc2ccc(Br)cn2)cc1C,-13% (inactive)
6,Fc1ccc(NC(=S)Nc2nccs2)cc1,0% (inactive)
7,COCCCNC(=O)CC(NS(=O)(=O)c1ccc(F)cc1)c1ccc(OC)cc1 (stereo not drawn),-1% (inactive)
8,CCc1ccc(NC(=O)C(=O)NNC(=O)c2cccc(OC)c2)cc1,70% (active)
9,Cc1occc1C(=O)NNC(=S)NC(=O)COc1ccc(Cl)cc1Cl,100% (active)
10,S=c1[nH]c2ccccc2n2cccc12,-4% (inactive)
11,C/C(=N/NC(=S)Nc1cccc(C)c1)c1cccc([N+](=O)[O-])c1,-1% (inactive)
12,CCN(CC)C(=O)CN1C(=O)c2cccc3cccc(c23)C1=O,-15% (inactive)
13,CCC1SC2=NC(C)=C(C(=O)OC)C(c3ccc(C(=O)OC)cc3)N2C1=O (stereo not drawn),-1% (inactive)
14,Oc1c(Br)cc(Br)cc1C=Nc1ccc2c(c1)OCCO2,-12% (inactive)
15,COc1ccc(C(=O)CC(=O)C(=O)Nc2ccc(C)cc2Cl)cc1,35% (active)
16,CC(O)C(NS(=O)(=O)c1ccc(Cl)cc1)C(=O)OCc1cc([N+](=O)[O-])cc2c1OCOC2 (stereo not drawn),-12% (inactive)
17,O=C(N/N=C/c1ccccc1[N+](=O)[O-])c1ccc(CN2CCOCC2)cc1,-4% (inactive)
18,COc1ccc(/C=C/c2cc(=O)c3cc(Cl)ccc3o2)cc1,56% (active)
19,CCN(CC(=O)NCc1ccc(Cl)cc1)C(=O)CCOc1ccc(C)cc1,-14% (inactive)
20,Cc1nc2scc(C)n2c(=O)c1S(=O)(=O)Nc1ccc(N2CCOCC2)cc1,-7% (inactive)
21,O=C(Cc1ccccc1)Nn1c(-c2ccccc2)nc2ccccc2c1=O,-15% (inactive)
22,Cc1cccc(NC(=S)N/N=C2\CC(C)(C)Oc3ccc(O)cc32)c1,-5% (inactive)
23,Cc1ccnc(N2CCC(C(=O)Nc3ccc(Oc4ccccc4)cc3)CC2)n1,-11% (inactive)
24,O=C(CCN1C(=O)/C(=C/c2cccs2)SC1=S)Nc1cccc(C(=O)O)c1,-13% (inactive)
25,Cc1ccc(NC(=O)CN2C(=O)N/C(=C/c3ccccc3OCc3cccc(C(=O)O)c3)C2=O)cc1,-16% (inactive)

row,SMILES,"activity increase over dofetilide control, less the hit threshold"
1,CCOc1ccc(C(=O)Nc2ccccc2C(=O)O)cc1,3% (active)
2,CCn1c(=S)[nH]c2sc3c(c2c1=O)CCCCC3,107% (active)
3,S=c1nc(-c2ccccc2)c(-c2ccccc2)n[nH]1,-9% (inactive)
4,CC(C)CN1C(=O)/C(=C/c2ccco2)NC1=S,-26% (inactive)
5,S=C(N/N=C/c1ccc(Cl)cc1)N1CCOCC1,-47% (inactive)
6,O=C(Nc1cccnc1)c1cc(-c2cccs2)on1,-16% (inactive)
7,CC1Cc2ccccc2N1C(=S)NC(=O)c1cccc(Br)c1 (stereo not drawn),77% (active)
8,CCOC(=O)c1c(N2C(=O)Nc3ccccc3N2O)n[nH]c1-c1cccc(Cl)c1,-4% (inactive)
9,Oc1ccc2[nH]cnc2c1CN1CCCCC1,-18% (inactive)
10,CCOC(=O)C1CCCCN1Cc1ccc(F)cc1 (stereo not drawn),-14% (inactive)
11,COc1cc(C(=O)Nc2ccc(O)cc2C(=O)O)ccc1OC(C)=O,1% (active)
12,Cc1ccc(/C=C(\NC(=O)c2ccccc2)C(=O)N2CCCCC2)cc1,-26% (inactive)
13,CCOC(=O)N1CCN(C(=O)c2ccc(C)c(S(=O)(=O)Nc3ccccc3)c2)CC1,-1% (inactive)
14,COc1ccc(-c2cc(C(F)(F)F)nc(SCC(=O)NCc3cccs3)n2)cc1,-18% (inactive)
15,Cc1n[nH]c(C)c1CCNC(=O)C1CCC(=O)N(Cc2ccccc2F)C1 (stereo not drawn),-15% (inactive)
16,COc1cccc(-c2nnc(Nc3nc4c(F)cccc4s3)o2)c1,9% (active)
17,COc1cc(OC)cc(C(=O)NC(=S)N(Cc2ccccc2)C(C)C)c1,30% (active)
18,CCc1ccc(C(=O)CSc2nc3ccccc3c(=O)[nH]2)cc1,-16% (inactive)
19,N#Cc1ccc(-c2ccc(OCC(=O)Nc3cccnc3)cc2)cc1,-10% (inactive)
20,CCOC(=O)CP(=O)(c1ccccc1)c1ccccc1,-9% (inactive)
21,COc1cc(C(=S)N2CCOCC2)ccc1OC(=O)c1ccc([N+](=O)[O-])cc1[N+](=O)[O-],-22% (inactive)
22,O=C1OCCC1Sc1nc2ccccc2c(=O)n1Cc1ccc(F)cc1 (stereo not drawn),9% (active)
23,CC1=Nc2ccc(C)cc2/C1=C/c1c(N)n2c(S(=O)(=O)C(C)C)nsc2nc1=O,-5% (inactive)
